Only some compounds are listed: those with a hit (about 3.2% of all), similar ones and a draw of the others.
CHT allo act: allosterically activates the human high affinity choline transporter; Q9GZV3; CHT-expressing cells, membrane potential dye, choline EC20; hits give high values; LV-AA mutant CHT in HEK293 cells; B-score at 10 µM; 0.49% of 310,000 active; AID 488977;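 active = initial fluorescence not abnormally high and integrated response B-score, plate-corrected, over 3 SD above library mean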
ANO1 activ: mouse TMEM16A channel activation, primary screen | Q8BHY3 | HEK293 TMEM16A/YFP-H148Q/I152L, iodide quench fluorescence; hits give low values | B-score at 10 µM | 0.3% of 340,000 active | AID 623877;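 active = fluorescence-ratio B-score plate-corrected deviation score at least 3 library SD below zero, with starting fluorescence score within 5 deviations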;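 note: channel opened by trigger with iodide after compound preincubation; score built on the fluorescence ratio of max minus min over baseline; more negative score means more quench and so TMEM16A activation or potentiation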
Rce1 inhib: blocks yeast Ras-converting enzyme | yeast membranes, quenched prenylated peptide cleavage fluorescence | calls only | 0.27% of 290,000 active | AID 2563;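 active = fall in fluorescence gain of 50% or more versus controls, with final raw signal at or below 3038400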;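 note: plate controls were neutral control wells for no effect and wells lacking membranes for full effect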
TMEM16A inh: inhibitors of mouse TMEM16A calcium-activated chloride channel; normalized B-score (activity score, 25-100; higher = stronger inhibition) at 10 µM; 1.2% of 310,000 active; Q8BHY3; HEK293 TMEM16A/YFP iodide influx fluorescence, ionomycin; AID 588511;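 active = ratio plate-corrected score three or more library SD toward inhibition, starting fluorescence score within five deviations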;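 note: score derived from kinetic fluorescence span divided by baseline fluorescence per well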
CHT inh: inhibits the human high affinity choline transporter | CHT-expressing cells, membrane potential dye, choline response; hits give low values | B-score at 10 µM | 0.86% of 310,000 active;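 active = B-score over 3 SD under the library average, and starting fluorescence ratio not unusually high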;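 note: choline stimulus applied at its EC90 after an EC20 pre-addition; B-score computed on integrated fluorescence ratio after choline addition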
Kir21 inh: inhibitors of mouse Kir2.1 inward-rectifier potassium channel; P35561; HEK293-Kir2.1, FluxOR thallium flux fluorescence; hits give low values; B-score at 10 µM; 0.85% of 310,000 active; AID 1672;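 active = fluorescence ratio B-score at or below minus 3 SD of library scores, with starting-brightness B-score within 2 SD, cut at about -4.2 in these data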;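 note: channel flux triggered by added potassium and thallium sulfate stimulus; B-score of peak minus minimum fluorescence over baseline after thallium stimulus; more negative B-score means stronger Kir2.1 block with less thallium influx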
hERG inh: counter-screen for Kir2.1 inhibitors: effect on human hERG | shares compounds with Kir21 inh | hERG-expressing cells, thallium flux | inhibition, % at 10 µM | 20% of 320 active;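 note: host cells are CHO cells stably expressing hERG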
KCNK9 spec: human KCNK9 off-target activity of Kir2.1 blockers; 5% of 320 active; inhibition, % at 10 µM; KCNK9-expressing cells, ion flux inhibition; shares compounds with Kir21 inh
Kir2-1 patch inh: inhibitors of mouse Kir2.1 potassium channel | inhibition, % at 25 µM | Kir2.1 cells, automated patch-clamp current inhibition | 71% of 320 active | shares compounds with Kir21 inh | AID 463252
* hit, by the source's call; i = inactive; / = no result given. Unless noted, the rule behind the calls is not given here.

SMILES | CHT allo act | ANO1 activ | Rce1 inhib | TMEM16A inh | CHT inh | Kir21 inh | hERG inh | KCNK9 spec | Kir2-1 patch inh
Cc1cc(Br)ccc1OCCCCN1CCC(C)CC1 | i | i | i | i | i | -8.7 | / | / | /
N#Cc1nc(-c2ccccc2)oc1NCc1ccco1 | i | i | i | i | i | 1.9 | / | / | /
CC(C)C(CCNC1CCN(C)CC1)c1ccc(Cl)cc1 (stereo not drawn) | i | i | i | i | i | -1.4 | / | / | /
CCOC(=O)c1ccccc1NC(=O)CSc1nccn1C | i | i | / | i | i | -0.8 | / | / | /
c1ccc(-c2ccccc2OCCOCCN2CCc3ccccc3C2)cc1 | i | i | i | i | i | -8.3* | 66%* | i | 39%*
O=C(c1cccs1)c1no[n+]([O-])c1C(=O)c1cccs1 | i | i | i | i | i | -11 | / | / | /
Nc1ncnc2c1nc(N1CCCCC1)n2[C@@H]1O[C@H](CO)[C@@H](O)[C@H]1O | / | i | / | / | / | / | / | / | /
Fc1ccc(CNC(=S)Nc2ccc(Cl)cc2Cl)cc1 | i | i | i | i | i | -0.95 | / | / | /
CCOC(=O)c1c(CC(C)C)csc1NC(=O)CCl | i | i | i | i | i | 0.94 | / | / | /
COc1ccc(C2NC(=O)NC(C)=C2[N+](=O)[O-])cc1 (stereo not drawn) | i | i | i | i | i | 0.49 | / | / | /
Cc1nnc(SCC2=C(C(=O)O)N3C(=O)C(NC(=O)Cn4cnnn4)C3SC2)s1 (stereo not drawn) | i | i | i | i | i | 0.17 | / | / | /
Cc1ccc(C)c(Cn2c3ccccc3c3cnn(CC(=O)NCCCN4CCCCC4)c(=O)c32)c1 | i | i | i | i | i | -6.2* | i | i | i
CCN(CC(=O)Nc1ccc(NC(C)=O)cc1)C(=O)CN1C(=O)C2CCCCC2C1=O (stereo not drawn) | / | i | / | / | / | / | / | / | /
CC(O)CNCc1ccc(-c2ccccc2)cc1 (stereo not drawn) | i | i | i | i | i | 0.15 | / | / | /
CC(O)CNCCCOc1cccc(Oc2ccccc2)c1 (stereo not drawn) | i | i | i | i | i | -7.6* | i | i | 77%*
CC(C)CCn1c2ccccc2c2cc(CC(N)=O)ccc21 | i | i | i | i | i | 4 | i | i | i
CN(C)Cc1c(O)ccc2oc(Cc3ccccc3)cc12 | i | i | i | i | i | -5.9* | i | i | 62%*
Cc1nc(N2CCN(Cc3ccccc3)CC2)nc2c1C(=O)CC(C)C2 (stereo not drawn) | i | i | i | i | i | -7.1* | i | i | 8.9%*
CC(C)(Oc1ccc(Cl)cc1)C(=O)OCC(=O)NCCc1ccccc1 | i | i | i | i | i | -6.4* | i | i | 39%*
CN(C(=O)c1ccccc1C(=O)OCC(=O)c1ccc(F)c(F)c1)C1CCCCC1 | / | i | / | / | / | / | / | / | /
COc1cccc(CC(=O)OC(C)C(=O)Nc2ncc(Cl)cc2Cl)c1 (stereo not drawn) | i | i | i | i | i | -4.5* | / | / | /
Cn1nnc(NC(=S)NC(=O)c2cc(Cl)ccc2Cl)n1 | i | i | i | i | i | 1.1 | / | / | /
Clc1ccc(CNC2CCN(Cc3ccccc3)CC2)cc1 | i | i | i | i | i | -13* | 58%* | i | 55%*
COC(=O)C1=C(C)N=C2SCCC(=O)N2C1c1ccc(OC(=O)c2ccco2)cc1 (stereo not drawn) | / | i | i | / | / | -7.2* | i | i | i
CCCCNC(=O)CSc1nc(CCC)nc2ccccc12 | i | i | i | i | i | -0.34 | / | / | /
SMILES | CHT allo act | ANO1 activ | Rce1 inhib | TMEM16A inh | CHT inh | Kir21 inh | hERG inh | KCNK9 spec | Kir2-1 patch inh
Cc1cc(C)nc(SCCCNCc2ccc(Br)cc2)n1 | i | i | i | i | i | -7.1* | i | i | 44%*
CSc1ccc(CNCC(O)c2ccccc2)cc1 (stereo not drawn) | i | i | i | i | i | -6.2* | i | i | 54%*
CN(C)C1=NCCN1CCc1ccccc1 | i | i | / | i | i | / | / | / | /
NC(=O)[C@H]1CC2(CC(c3cccc(NC(=O)CC(c4ccccc4)c4ccccc4)c3)=NO2)CN1C(=O)CC(c1ccccc1)c1ccccc1 (stereo partly drawn) | i | i | i | i | i | -0.67 | / | / | /
Cc1nc2sc3c(c2c(=O)o1)CC(C)(C)OC3 | i | i | i | i | i | 0.54 | / | / | /
COc1ccccc1-c1oc2ccccc2c1C#CCCO | / | i | / | / | / | / | / | / | /
COc1cccc(C(=O)NC2CCCN(C3Cc4ccccc4C3)C2)c1OC (stereo not drawn) | i | i | i | i | i | -0.3 | / | / | /
Cc1cc(S(=O)(=O)Nc2cc(C)c(O)c(C)c2)c(C)s1 | i | i | i | i | i | -6.7* | i | i | 18%*
CSc1ccc(CN2CCC(Cc3ccccc3)CC2)cc1 | i | i | i | i | i | -16* | 67%* | i | 33%*
COCCCNC(=O)C1CC(=O)N(Cc2ccc(OC)cc2)C1 (stereo not drawn) | i | i | i | i | i | 0.32 | / | / | /
CC(NS(=O)(=O)c1ccc(Br)cc1)c1ccccc1 (stereo not drawn) | i | i | i | i | i | -6* | i | i | 54%*
Cc1cc(NC(=O)CSCC(=O)OC(C)C(=O)c2cc(C)c(C)cc2C)no1 (stereo not drawn) | i | i | i | i | i | -6.3* | i | i | 18%*
COc1ccc(CN(C)CC(O)COC(c2ccc(OC)cc2)c2ccc(OC)cc2)cc1 (stereo not drawn) | i | i | i | i | i | -8.7* | 75%* | i | i
CCOC(=O)c1cccc(Nc2ncnc3ccc(C)cc23)c1 | i | i | i | i | i | -6* | i | i | 32%*
Cc1cc(OCCOCCNCc2ccccc2)ccc1C(C)C | i | i | i | i | i | -7.8* | 49%* | i | 52%*
CCc1cnccc1CCC(=O)Nc1ccccc1C | i | i | i | i | i | -1.3 | / | / | /
OC(CNC1CCCC1)COc1ccccc1Br (stereo not drawn) | i | i | i | i | i | -0.01 | / | / | /
COc1cccc(OC)c1C(=O)Nc1ccc(N2CCCC2)cc1 | i | i | i | i | i | 3 | i | i | i
